Test results reported in PubChem BioAssay (NCI).
Values joined by “and” are separate entries in the source; they are usually repeats but may differ in a detail not shown here. Equal values may be shown once. The panel holds about 83,000 compounds, 20% with a hit somewhere; the sample as a whole holds those more often.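 Method: cells in 96-well plates; compound added at one concentration; 48 h incubation; percent growth measured; values under 10 scored active.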 Active and inactive are the calls of the source.

Assays:
Experiment in all cases: NCI-60 one-dose screen, 48 h (100 = growth as untreated, 0 = no growth, -100 = all killed)
Details in all cases: 10 µM unless noted
[1] = tested on: SR leukemia
[2] = tested on: RPMI-8226 leukemia
[3] = tested on: OVCAR-8 ovarian
[4] = tested on: OVCAR-5 ovarian
[5] = tested on: OVCAR-4 ovarian
[6] = tested on: OVCAR-3 ovarian
[7] = tested on: HS 578T breast
[8] = tested on: NCI/ADR-RES ovarian
[9] = tested on: T-47D breast
[10] = tested on: BT-549 breast
[11] = tested on: MDA-MB-435 melanoma
[12] = tested on: SW-620 colon
[13] = tested on: MCF7 breast
[14] = tested on: HCT-116 colon
[15] = tested on: HCC-2998 colon
[16] = tested on: KM12 colon
[17] = tested on: IGROV1 ovarian
[18] = tested on: SK-OV-3 ovarian

## CN1CCN(CCC=C2c3ccccc3Sc3ccc(S(=O)(=O)N(C)C)cc32)CC1
[1]
  growth: 2.47% (active)
[2]
  growth: 26.4% (inactive) and 23.4% (inactive)
[3]
  growth: 83.8% (inactive) and 95.7% (inactive)
[4]
  growth: 80.1% (inactive)
[5]
  growth: 80.6% (inactive) and 85.2% (inactive)
[6]
  growth: 91.4% (inactive) and 71.7% (inactive)
[7]
  growth: 52.5% (inactive) and 65.4% (inactive)
[8]
  growth: 74.7% (inactive) and 84.9% (inactive)
[9]
  growth: 77.4% (inactive)
[10]
  growth: 67.9% (inactive) and 70% (inactive)
[11]
  growth: 12.8% (inactive) and 6.78% (active)
[12]
  growth: 76.9% (inactive) and 74.2% (inactive)
[13]
  growth: 41.2% (inactive) and 71.9% (inactive)
[14]
  growth: 39.5% (inactive) and 45.1% (inactive)
[15]
  growth: 13.9% (inactive) and 14.4% (inactive)
[16]
  growth: 68.7% (inactive) and 73.4% (inactive)

## CN(C)c1ccc(C(=C2C=CC(=[N+](C)C)C=C2)c2ccccc2Cl)cc1
[1]
  growth: -38.3% (active)
[2]
  growth: -22.6% (active)
[3]
  growth: -77.5% (active) and -77.8% (active)
[4]
  growth: -27.8% (active) and -93.8% (active)
[5]
  growth: 4.46% (active) and -27% (active)
[17]
  growth: -81.1% (active) and -67.1% (active)
[6]
  growth: -88.9% (active) and -91.4% (active)
[7]
  growth: -37.3% (active) and -21.2% (active)
[8]
  growth: 23.2% (inactive) and 9.87% (active)
[9]
  growth: -33.3% (active) and -72.6% (active)
[10]
  growth: -35.9% (active) and 1.51% (active)
[11]
  growth: -40.9% (active) and -29% (active)
[12]
  growth: -75.8% (active) and -78.1% (active)
[13]
  growth: -9.73% (active) and -58.7% (active)
[14]
  growth: -66.7% (active) and -99.5% (active)
[15]
  growth: -92.3% (active) and -98.8% (active)

## CCN(CC)CCCC(CNc1ccnc2cc(Cl)ccc12)c1ccc(Cl)cc1 (stereo not given)
[1]
  growth: -42.9% (active) and -57.7% (active)
[2]
  growth: -7.53% (active) and -24.9% (active)
[3]
  growth: 7.69% (active) and 8.6% (active)
[5]
  growth: -34.9% (active) and 14.3% (inactive)
[18]
  growth: 28% (inactive) and 99.4% (inactive)
[17]
  growth: -9.56% (active) and 20.2% (inactive)
[6]
  growth: 43% (inactive) and 19.9% (inactive)
[7]
  growth: 21.6% (inactive)
[8]
  growth: 19.5% (inactive) and 15.9% (inactive)
[9]
  growth: -41.1% (active) and 114% (inactive)
[10]
  growth: 10.4% (inactive) and -11.4% (active)
[11]
  growth: -93.3% (active) and -61.5% (active)
[12]
  growth: 6.45% (active) and -100% (active)
[13]
  growth: -31.8% (active) and 70.3% (inactive)
[14]
  growth: -15.1% (active) and -20.3% (active)
[15]
  growth: -76.8% (active) and -93.6% (active)

## Cn1cc(-c2cc3c(Nc4ccc(CC(=O)Nc5cc(C(C)(C)C)on5)cc4)ncnc3[nH]2)cn1
[1]
  growth: 2.58% (active)
[2]
  growth: -2.19% (active) and -22.3% (active)
[3]
  growth: 4.54% (active) and 2.06% (active)
[4]
  growth: -8.65% (active) and 5.67% (active)
[5]
  growth: -12.1% (active) and 5.44% (active)
[18]
  growth: -5.62% (active) and -14.8% (active)
[6]
  growth: -15.1% (active) and -6.62% (active)
[7]
  growth: -22.4% (active) and -15.2% (active)
[8]
  growth: 79.5% (inactive) and 80.3% (inactive)
[9]
  growth: -1.6% (active) and -13.9% (active)
[10]
  growth: -15% (active) and -15.8% (active)
[11]
  growth: -42.3% (active) and -0.328% (active)
[12]
  growth: -7.24% (active) and 1.5% (active)
[13]
  growth: 4.99% (active) and 7.91% (active)
[14]
  growth: 0.379% (active) and 1.42% (active)
[16]
  growth: -20.7% (active) and 3.37% (active)

## CC(=O)c1ccc2c(c1)N(CCCN1CCN(CCO)CC1)c1ccccc1S2
[1]
  growth: -30.2% (active)
[2]
  growth: 77.6% (inactive) and 10.7% (inactive)
[3]
  growth: 82.5% (inactive) and 72.9% (inactive)
[4]
  growth: 93% (inactive) and 51.6% (inactive)
[5]
  growth: 101% (inactive) and 49.8% (inactive)
[18]
  growth: 152% (inactive) and 50.5% (inactive)
[6]
  growth: 103% (inactive) and 40.7% (inactive)
[7]
  growth: 87.6% (inactive) and -20.1% (active)
[9]
  growth: 160% (inactive) and 37.8% (inactive)
[10]
  growth: 88.1% (inactive) and 44.6% (inactive)
[11]
  growth: 84.1% (inactive) and -67% (active)
[12]
  growth: 95% (inactive) and -52.1% (active)
[13]
  growth: 79.2% (inactive) and -31.2% (active)
[14]
  growth: 83.9% (inactive) and -11.8% (active)
[15]
  growth: 102% (inactive) and -55.5% (active)
[16]
  growth: 105% (inactive) and 2.29% (active)

## COC(=O)[C@H]1CCCN1C(=O)C1CCCN1C(=O)[C@@H](Cc1ccccc1)NC(=S)Nc1cc(C(F)(F)F)cc(C(F)(F)F)c1 (stereo not given in full)
[1]
  growth: 95.2% (inactive) and 67.5% (inactive)
[2]
  growth: 109% (inactive) and 66.2% (inactive)
[3]
  growth: 100% (inactive) and 87% (inactive)
[4]
  growth: 98.9% (inactive) and 90.4% (inactive)
[5]
  growth: 104% (inactive) and 80.7% (inactive)
[17]
  growth: 123% (inactive) and 69.8% (inactive)
[6]
  growth: 111% (inactive) and 77.1% (inactive)
[7]
  growth: 105% (inactive) and 98.2% (inactive)
[9]
  growth: 105% (inactive) and 69.1% (inactive)
[10]
  growth: 112% (inactive) and 96.8% (inactive)
[11]
  growth: 100% (inactive) and 89.7% (inactive)
[12]
  growth: 104% (inactive) and 89% (inactive)
[13]
  growth: 99.2% (inactive) and 86.3% (inactive)
[14]
  growth: 112% (inactive) and 65.5% (inactive)
[15]
  growth: 108% (inactive) and 112% (inactive)

## CC(C)(C)c1ccc(O)c(CNC2CCCCC2)c1
[1]
  growth: 80% (inactive) and 83.5% (inactive)
[2]
  growth: 82% (inactive) and 74.9% (inactive)
[3]
  growth: 101% (inactive) and 88.9% (inactive)
[4]
  growth: 106% (inactive) and 93% (inactive)
[5]
  growth: 82.8% (inactive)
[17]
  growth: 97.7% (inactive) and 92% (inactive)
[6]
  growth: 111% (inactive) and 92.8% (inactive)
[7]
  growth: 89.2% (inactive) and 89.9% (inactive)
[8]
  growth: 98.5% (inactive)
[9]
  growth: 112% (inactive) and 75.9% (inactive)
[10]
  growth: 85.1% (inactive)
[11]
  growth: 97.9% (inactive) and 96.6% (inactive)
[12]
  growth: 101% (inactive) and 98.5% (inactive)
[13]
  growth: 93% (inactive) and 93.8% (inactive)
[14]
  growth: 86.7% (inactive) and 88.3% (inactive)
[16]
  growth: 105% (inactive) and 92.2% (inactive)

## CCOC(=O)Nc1nc2ccccc2[nH]1
[1]
  growth: 98.9% (inactive)
[2]
  growth: 97.3% (inactive) and -1.09% (active)
[3]
  growth: 97.7% (inactive) and 50.6% (inactive)
[5]
  growth: 111% (inactive) and 83% (inactive)
[18]
  growth: 103% (inactive) and 31.1% (inactive)
[17]
  growth: 114% (inactive) and 39.3% (inactive)
[6]
  growth: 122% (inactive) and 1.16% (active)
[7]
  growth: 11.2% (inactive)
[8]
  growth: 104% (inactive) and 3.49% (active)
[9]
  growth: 110% (inactive) and 42.1% (inactive)
[10]
  growth: 105% (inactive) and 11.7% (inactive)
[11]
  growth: 96.1% (inactive) and -30% (active)
[12]
  growth: 108% (inactive) and 12% (inactive)
[13]
  growth: 113% (inactive) and 17.8% (inactive)
[14]
  growth: 106% (inactive) and 23% (inactive)
[15]
  growth: 108% (inactive) and -9.87% (active)

## CC(=O)Nc1ccc(O)cc1
[1]
  growth: 117% (inactive) and 98.7% (inactive)
[2]
  growth: 105% (inactive)
[3]
  growth: 92.1% (inactive) and 103% (inactive) and 109% (inactive)
[4]
  growth: 91.6% (inactive) and 118% (inactive) and 105% (inactive)
[5]
  growth: 105% (inactive) and 131% (inactive)
[17]
  growth: 107% (inactive) and 114% (inactive)
[6]
  growth: 103% (inactive) and 102% (inactive) and 107% (inactive)
[7]
  growth: 113% (inactive) and 109% (inactive)
[8]
  growth: 101% (inactive) and 93.7% (inactive) and 104% (inactive)
[10]
  growth: 94.3% (inactive) and 78.1% (inactive) and 101% (inactive)
[11]
  growth: 105% (inactive) and 109% (inactive) and 110% (inactive)
[12]
  growth: 106% (inactive) and 108% (inactive) and 103% (inactive)
[13]
  growth: 100% (inactive) and 68.3% (inactive) and 107% (inactive)
[14]
  growth: 100% (inactive) and 120% (inactive) and 104% (inactive)
[15]
  growth: 102% (inactive) and 68.4% (inactive) and 110% (inactive)
[16]
  growth: 99.4% (inactive) and 38.3% (inactive) and 107% (inactive)

## NC(=S)N/N=C(\c1ccc(Br)cc1)C1CC1
[1]
  growth: 87.6% (inactive)
[2]
  growth: 71.3% (inactive) and 60.9% (inactive)
[3]
  growth: 83% (inactive)
[4]
  growth: 110% (inactive) and 97.1% (inactive)
[5]
  growth: 74.4% (inactive)
[17]
  growth: 18.1% (inactive) and 42.3% (inactive)
[6]
  growth: 38.3% (inactive) and 37.1% (inactive)
[7]
  growth: 96.1% (inactive) and 98% (inactive)
[8]
  growth: 74.2% (inactive) and 57.5% (inactive)
[9]
  growth: 70.1% (inactive) and 36.2% (inactive)
[10]
  growth: 99.6% (inactive) and 106% (inactive)
[11]
  growth: 92% (inactive) and 91.9% (inactive)
[12]
  growth: 79.7% (inactive) and 71.1% (inactive)
[13]
  growth: 24.4% (inactive) and 20.6% (inactive)
[14]
  growth: 7.26% (active) and 2.42% (active)
[15]
  growth: 97.2% (inactive) and 93.9% (inactive)
[16]
  growth: 101% (inactive) and 108% (inactive)
